Laboratory results: PubChem BioAssay (EPA / NIEHS)
Where “and” joins values, the source holds several entries; their conditions need not be identical. Identical values can stand only once. Calls of active or inactive are those of the source. The calls were made as follows: active = hit-call score of the fitted dose curve at least 0.9, where 1 is the maximum; inactive = score below 0.9.

How the values were obtained:
Conditions in all cases: mRNA level, 48 h; actives raise or lower the signal
[1] = read-out: Alkaline Phosphatase, Placental (ALPP) gene, ALPP (gene 250); experiment: LTEA_HepaRG_ALPP: Life Technologies and Expression Analysis (LTEA) Assay for Alkaline Phosphatase, Placental (ALPP) gene using HepaRG (AID 2283468)
How it was run: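 ALPP transcript level, measured by qRT-PCR and normalized to three housekeeping genes (ACTB, GAPDH, POLR2A), after 48 h dosing of differentiated HepaRG in serum-free induction medium. Top concentration 100 uM with half-log dilutions (8 points, 0.5% DMSO, duplicates); bidirectional fitting relative to DMSO.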

[2] = read-out: Bcl-2 (BAD) gene, BAD (gene 572); experiment: LTEA_HepaRG_BAD: Life Technologies and Expression Analysis (LTEA) Assay for Bcl-2 (BAD) gene using HepaRG (AID 2283469)
How it was run: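 Differentiated human HepaRG cells in serum-free induction medium were exposed in duplicate for 48 h to eight concentrations (top 100 uM, half-log steps, 0.5% DMSO). BAD mRNA was quantified by qRT-PCR normalised to ACTB, GAPDH and POLR2A, with bidirectional fitting versus DMSO.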

[3] = read-out: Bcl-2 (BAX) gene, BAX (gene 581); experiment: LTEA_HepaRG_BAX: Life Technologies and Expression Analysis (LTEA) Assay for Bcl-2 (BAX) gene using HepaRG (AID 2283470)
How it was run: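 HepaRG (human liver), 48 h exposure, duplicate wells. 8-pt curve, half-log from 100 uM, 0.5% DMSO. BAX transcript by TaqMan qRT-PCR; ACTB/GAPDH/POLR2A normalization; gain or loss vs DMSO baseline.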

[4] = read-out: Alpha-fetoprotein (AFP) gene, AFP (gene 174); experiment: LTEA_HepaRG_AFP: Life Technologies and Expression Analysis (LTEA) Assay for Alpha-fetoprotein (AFP) gene using HepaRG (AID 2283472)
How it was run: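 HepaRG, single lot; 48 h post-plating -> serum-free induction medium; cpd 8-pt, 100 uM top, half-log, 0.5% DMSO, duplicate, 48 h. RNA -> qRT-PCR AFP, norm ACTB/GAPDH/POLR2A. Bidirectional fit vs DMSO.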

[5] = read-out: BCL2L11 (gene 10018); experiment: LTEA_HepaRG_BCL2L11: Life Technologies and Expression Analysis (LTEA) Assay for Bcl-2 (BCL2L11) gene using HepaRG (AID 2283473)
How it was run: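 BCL2L11 transcript levels are measured by Fluidigm qRT-PCR, normalized to three housekeeping genes. HepaRG cultures were plated 48 h, then treated 48 h with test chemical (top 100 uM, half-log, 0.5% DMSO vehicle); curves were fitted bidirectionally against DMSO.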

[6] = read-out: Apolipoprotein A-V (APOA5) gene, APOA5 (gene 116519); experiment: LTEA_HepaRG_APOA5: Life Technologies and Expression Analysis (LTEA) Assay for Apolipoprotein A-V (APOA5) gene using HepaRG (AID 2283474)
How it was run: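 APOA5 transcript levels were quantified by qRT-PCR, normalized to three housekeeping genes, after 48 h chemical treatment of HepaRG cells (8 points, 100 uM maximum, half-log steps, 0.5% DMSO). Curves fitted in both directions against vehicle.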

[7] = read-out: Apoptosis regulator Bcl-2 (Homo sapiens) (UniProt P10415); experiment: LTEA_HepaRG_BCL2: Life Technologies and Expression Analysis (LTEA) Assay for Bcl-2 gene using HepaRG (AID 2283475)
How it was run: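 HepaRG, plated 48 h then switched to serum-free induction medium; dosed 48 h, 8 conc. (max 100 uM, half-log steps), duplicate, 0.5% DMSO. Lysis in RLT, RNA isolated, TaqMan qRT-PCR for BCL2; ACTB/GAPDH/POLR2A normalisation; bidirectional fit vs DMSO.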

[8] = read-out: Bcl-2 (BID) gene, BID (gene 637); experiment: LTEA_HepaRG_BID: Life Technologies and Expression Analysis (LTEA) Assay for Bcl-2 (BID) gene using HepaRG (AID 2283476)
How it was run: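 Transcript levels of BID, measured by qRT-PCR and normalized to three housekeeping genes, were fitted bidirectionally against DMSO controls. Cells were HepaRG, dosed 48 h at up to 100 uM.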

[9] = read-out: Cytochrome P450 (CYP1A2), CYP1A2 (gene 1544); experiment: LTEA_HepaRG_CYP1A2: Life Technologies and Expression Analysis (LTEA) Assay for Cytochrome P450 (CYP1A2) using HepaRG (AID 2283479)
How it was run: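 CYP1A2 transcript measured by TaqMan qRT-PCR against three housekeeping genes after 48-hour chemical exposure of HepaRG cells. Eight-point half-log series topping at 100 uM in 0.5% DMSO, duplicates; gain or loss fitted relative to vehicle.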

[10] = read-out: cysteine-aspartic acid protease (CASP8), CASP8 (gene 841); experiment: LTEA_HepaRG_CASP8: Life Technologies and Expression Analysis (LTEA) Assay for cysteine-aspartic acid protease (CASP8) using HepaRG (AID 2283480)
How it was run: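 Differentiated human HepaRG cells, plated 48 h then switched to serum-free induction medium, were exposed in duplicate for 48 h to 8 half-log concentrations up to 100 uM in 0.5% DMSO. CASP8 mRNA was quantified by qRT-PCR, normalized to ACTB/GAPDH/POLR2A.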

Chain of Apoptosis regulator Bcl-2 (Homo sapiens) (P10415 whole entry, looked up): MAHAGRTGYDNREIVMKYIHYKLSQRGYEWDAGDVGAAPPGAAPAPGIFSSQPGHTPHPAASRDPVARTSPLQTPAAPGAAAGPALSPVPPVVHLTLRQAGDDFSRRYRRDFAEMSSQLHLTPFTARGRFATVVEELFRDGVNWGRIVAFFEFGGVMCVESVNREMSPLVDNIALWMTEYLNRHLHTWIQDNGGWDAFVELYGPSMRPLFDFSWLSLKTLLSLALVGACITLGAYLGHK

SMILES | outcome [1] | outcome [2] | outcome [3] | outcome [4] | outcome [5] | outcome [6] | outcome [7] | outcome [8] | outcome [9] | outcome [10] | AC50 [1] | AC50 [2] | AC50 [3] | AC50 [4] | AC50 [5] | AC50 [6] | AC50 [9] | AC50 [10] | AC50 [7] | AC50 [8]
Cc1ccccc1N | inactive | inactive | inactive | inactive | inactive | inactive | inactive | inactive | inactive | inactive | – | – | – | – | – | – | – | – | – | –
CC(=O)[O][Hg][c]1ccccc1 | – | – | – | – | – | – | inactive | inactive | – | – | 0.646 µM (active) | 12.7 µM (active) | 0.552 µM (active) | 5 µM (active) | 11.9 µM (active) | 4.21 µM (active) | 5 µM (active) | 26.6 µM (active) | – | –
CC(C)(OO)c1ccccc1 | inactive | inactive | inactive | inactive | inactive | inactive | inactive | inactive | – | inactive | – | – | – | – | – | – | 50 µM (active) | – | – | –
COc1cc(-c2ccc(N)c(OC)c2)ccc1N | inactive | inactive | inactive | – | inactive | inactive | inactive | inactive | – | inactive | – | – | – | 50 µM (active) | – | – | 23.6 µM (active) and 25.8 µM (active) | – | – | –
CCCCCCCCc1ccc(O)cc1 | inactive | inactive | inactive | inactive | inactive | inactive | inactive | inactive | inactive | inactive | – | – | – | – | – | – | – | – | – | –
C[C@]12CCC(=O)C[C@@H]1CC[C@@H]1[C@@H]2CC[C@]2(C)[C@@H](O)CC[C@@H]12 | inactive | inactive | inactive | inactive | inactive | inactive | inactive | inactive | – | inactive | – | – | – | – | – | – | 65.1 µM (active) | – | – | –
O=C(O)C(F)(F)C(F)(F)C(F)(F)C(F)(F)C(F)(F)C(F)(F)F | inactive | inactive | inactive | inactive | inactive | inactive | inactive | inactive | inactive | inactive | – | – | – | – | – | – | – | – | – | –
CCC(C)(C)c1ccc(O)c(C(C)(C)CC)c1 | inactive | inactive | inactive | inactive | inactive | inactive | inactive | inactive | – | inactive | – | – | – | – | – | – | 80.4 µM (active) | – | – | –
O=C1C2(Cl)C3(Cl)C4(Cl)C(Cl)(Cl)C5(Cl)C3(Cl)C1(Cl)C5(Cl)C24Cl (stereo not given) | – | inactive | – | – | inactive | inactive | – | inactive | – | inactive | 26.7 µM (active) | – | 87.5 µM (active) | 24.1 µM (active) | – | – | 8.79 µM (active) | – | 11.1 µM (active) | –
Cn1sc(Cl)cc1=O | inactive | inactive | inactive | inactive | inactive | inactive | inactive | inactive | inactive | inactive | – | – | – | – | – | – | – | – | – | –
O=[N+]([O-])c1ccc(O)c([N+](=O)[O-])c1 | inactive | inactive | inactive | – | – | – | – | – | – | – | – | – | – | 24.2 µM (active) | 13.1 µM (active) | 25.3 µM (active) | 17.2 µM (active) | 22.3 µM (active) | 12.1 µM (active) | 12.9 µM (active)
NC(=O)O | inactive | inactive | inactive | inactive | inactive | inactive | inactive | inactive | inactive | inactive | – | – | – | – | – | – | – | – | – | –
CC(C)(C)c1cc(O)ccc1O | inactive | inactive | inactive | inactive | inactive | inactive | inactive | inactive | inactive | inactive | – | – | – | – | – | – | – | – | – | –
CCOP(=S)(OCC)SCSP(=S)(OCC)OCC | inactive | inactive | inactive | – | – | inactive | inactive | inactive | – | inactive | – | – | – | 50 µM (active) | 0.228 µM (active) | – | 50 µM (active) | – | – | –
O=C(O)C(F)(F)C(F)(F)C(F)(F)C(F)(F)C(F)(F)C(F)(F)C(F)(F)C(F)(F)C(F)(F)C(F)(F)F | inactive | inactive | inactive | inactive | – | inactive | inactive | inactive | – | inactive | – | – | – | – | 47.8 µM (active) | – | 41.6 µM (active) | – | – | –
